The campaign covered roughly 87,000 compounds. About 540 (0.62%) were called active. How the calls were made is not given here. This excerpt belongs to a sample that is enriched for actives. Entries with a potency or affinity are not part of this list.
Test: MT1-MMP gene expression reporter suppression – cell-based, luciferase reporter, luminescence (AID 618);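 further: actives suppress MT1-MMP promoter-driven transcription so potencies describe inhibitors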
Details: MT1-MMP promoter luciferase reporter cells

Compound | outcome
CC1(CCc2ccccc2)NC(=O)N(Cc2nnc(-c3ccccc3Br)o2)C1=O (stereo not drawn) | inactive
O=c1cc(-c2ccccc2)[nH]c2ccccc12 | inactive
COc1ccccc1NC(=S)NNC(=O)c1ccccc1 | inactive
O=C(Nc1ccc(Cc2ccncc2)cc1)c1ccc(S(=O)(=O)N2CCOCC2)cc1 | inactive
CCOC(=O)CSC1=C(C#N)C(c2ccc(Cl)cc2)CC(=O)N1 (stereo not drawn) | inactive
CCCCOc1cccc(C(=O)O)c1 | inactive
O=C(CN1C(=O)c2ccccc2S1(=O)=O)Nc1cccnc1 | inactive
CCC(=O)Nc1cccc(-c2nc3ccccc3o2)c1 | inactive
Cn1c(=N)n(CC(=O)O)c2ccccc21 | inactive
Cc1ccc(C(=O)/C=C/Nc2ccccc2C(N)=O)cc1 | inactive
CCOC(=O)c1cnn(CCOC(=O)Cc2cccs2)c1NC(=O)Cc1cccs1 | inactive
CCOC(=O)N1CCN(C(=O)c2ccc(N(Cc3ccc(C)cc3)S(C)(=O)=O)cc2)CC1 | inactive
O=C(Nc1ccc(N2CCOCC2)c(Cl)c1)c1ccco1 | inactive
Cc1cc(OC(=O)c2ccco2)c2c(C)cc(=O)oc2c1 | inactive
CCCC/C(O)=C1\C(=O)CC(C)(C)CC1=Nc1ccccc1OC | inactive
Cc1ccc(Nc2cc(C)nn2-c2nc(C)cc(C)n2)cc1 | inactive
O=C(C1CCCN(S(=O)(=O)c2cnc[nH]2)C1)N1CC(=O)N(CCc2ccccc2)C(=O)C1 (stereo not drawn) | inactive

Compound | outcome
N=C1C(c2ccc(Br)cc2)=C(O)C2CCc3ccccc3N12 (stereo not drawn) | inactive
CCSC1=C(C#N)C2(CCCCC2)C(C#N)C(=O)N1 (stereo not drawn) | inactive
CCOC(=O)CC1=CC(C)(CC(=O)OCC)C(C#N)(C#N)C(N)=C1C#N (stereo not drawn) | inactive
Cc1cccc(C2N(c3ccc(F)cc3)C(=O)C3CCCN32)c1 (stereo not drawn) | inactive
Cc1ccc(C(=O)N2c3ccccc3N(Cc3ccccc3)C(=O)C2(C)C)cc1 | inactive
C=CCc1c(C)nc(SC)nc1Nc1ccc(C(C)=O)cc1 | inactive
Cc1csc(NC(=O)c2cc3c(s2)CCCCC3)n1 | inactive
O=C(CC1(O)C(=O)Nc2ccccc21)c1ccc(-n2cccc2)cc1 (stereo not drawn) | inactive
CCCS(=O)(=O)C(=C1NCCO1)S(=O)(=O)CCC | inactive
CC(=O)c1ccc(OCC(O)CN2CCC(C)CC2)cc1 (stereo not drawn) | inactive
COc1ccc2c(c1)sc1nc(-c3ccccc3)cn12 | active
COc1ccc(C(NC(N)=O)c2ccccc2)cc1 (stereo not drawn) | inactive
C=CCNc1ncnc2c1cnn2-c1cccc(C)c1 | inactive
CN=c1scc(C)n1/N=C/c1ccc(O)cc1 | inactive
COc1ccc(S(=O)(=O)n2nc(OC(=O)C3CCCCC3)cc2N)cc1 | inactive
CCCOCCOC(=O)c1[nH]c2c(c1C)C(=O)CC(c1cc(OC)ccc1OC)C2 (stereo not drawn) | inactive

From PubChem BioAssay AID618 (Sanford-Burnham Center for Chemical Genomics, 2007)
